From PubChem BioAssay (NCATS)
Results filed as inconclusive are left out. Active and inactive are the calls of the source. The call rests on the fitted dose curve; in most records, active means well fitted cell-killing curve with a large enough effect; inconclusive means small, poorly fitted or top-dose-only effect; inactive means no such curve, though single readings can be large or run the other way. Where a SMILES comes first, the peptide text is derived from it. Bridges are numbered along the chain shown (N, C = ends). [ ]: non-standard residue; d: D form. hArg = N=C(N)NCCCC[C@H](N)C(=O)O; Mpa = O=C(O)CCS

Experiment: qHTS of pediatric cancer cell lines to identify multiple opportunities for drug repurposing: Primary screen for A673 cells (AID 1347092); further: nearly all actives have a fitted effect of over 45% in size
Settings: A673 Ewing sarcoma viability, CellTiter-Glo ATP luminescence, 48 h; series mostly up to 46 µM
Excerpt: Drug repurposing or repositioning has been offered as a strategy for drug development in oncology programs. This approach has special potential for childhood cancers and other rare or orphan diseases, where the expected return on new drug development has been a disincentive to pharmaceuticals. […] In this project we exploit the poly-pharmacology of drugs to discover new indications via phenotypic screening of a panel of 19 well-characterized cell lines derived from solid tumors seen in children and adolescents. The goal is to identify approved drugs with previously unrecognized anticancer properties that has the potential to reveal new mechanisms and biological processes involved in carcinogenesis or drug resistance. We employed a titration-based paradigm (quantitative high-throughput screening or qHTS), where all compounds were tested at multiple concentrations for their effect on cell viability. Concentration-response curves (CRCs) were derived directly from the primary screen, and both potency and efficacy values were used to identify compounds with robust bioactivity profiles. We screened the NIH Chemical Genomics Center (NCGC) Pharmaceutical Collection (NPC) and Mechanism Interrogation Plate (MIPE) small molecule collections of approved and investigational compounds against these cell lines; and measured metabolically active cells after 48 hours of compound treatment as a proxy for cell viability. […] Assay Submitter: Nathalia J. Martinez, National Center for Advancing Translational Sciences, National Institutes of Health, Rockville, MD, USA; email: natalia.martinez@nih.gov. Shen, M et al. Quantitative high-throughput phenotypic screening of pediatric cancer cell lines identifies multiple opportunities for drug repurposing. Oncotarget 2017 Dec 19;9(4):4758-4772. PMID 29435139.
The cells were obtained from University of North Carolina (UNC), Pediatric Preclinical Testing Program (PPT), and Coriell Institute (CI). qHTS cell viability assay: Cells were assayed in growth media at a density of 500-1,000 cells/well. Five microliters of cells were dispensed into 1,536-well, white, solid-bottom, TC-treated plates (Greiner Bio One) using a multidrop dispenser and incubated at 37 degrees C, 5% CO2, under a humidified atmosphere for 5 hours. Twenty-three nanoliters of compounds and controls (neutral control DMSO or positive control bortezomib at final concentration of 2.3 uM) were subsequently transferred by Kalypsys pintool. For primary screens, the MIPE collection was tested at 11-point dilutions (final concentrations range from 0.78 nM to 46 µM) and the NPC collection at 8-point dilutions (final concentrations range from 0.59 nM to 46 µM). Compounds tested in follow-up screens were assayed at 11-point dilutions. Cells were incubated for 48 hours, followed by addition of 3 uL of CellTiter-Glo (Promega). After a 15min incubation at room temperature, samples were analyzed for luminescence intensity using a ViewLux High-throughput CCD imager equipped with clear filters.
On the % scale 0 is the no-effect control and ±100 the full control effect.

Structure (SMILES)	outcome	activity change, negative = cytotoxic
CC(C)CCCC(C)CCCC(C)CCCCC(C)CCCC(C)CCCC(C)C (stereo not given)	inactive	–
CC(=O)Nc1ccccc1	inactive	–
CC(C)=CCC[C@@](C)(O)[C@H]1CC=C(C)CC1	inactive	–
NC(=O)[C@@H]1CSSCCC(=O)N[C@@H](CCCCN=C(N)N)C(=O)NCC(=O)N[C@@H](CC(=O)O)C(=O)N[C@@H](Cc2c[nH]c3ccccc23)C(=O)N2CCC[C@H]2C(=O)N1 ([Mpa][hArg]GDWPC-NH2; disulfide 1-7)	inactive	–
CCOc1ccccc1O[C@H](c1ccccc1)[C@H]1CNCCO1	inactive	–
CC1CCN(CCCC(=O)c2ccc(F)cc2)CC1	inactive	–
Cc1ncc(CO)c(CN)c1O	inactive	–
C/C(=C(\CCO)SS/C(CCO)=C(\C)N(C=O)Cc1cnc(C)nc1N)N(C=O)Cc1cnc(C)nc1N	inactive	–
NC(N)=NCCN1CCCCCCC1	–	2.24% [at 0.597 µM] (inactive)
CCN(CC)CCc1nc(-c2ccccc2)no1	inactive	–
COc1ccccc1OCC(O)CO (stereo not given)	inactive	–
CN1CC(=O)NC1=N	inactive	–
CN1CCN(C(=O)C2CCCCC2)CC1	inactive	–
COC(=O)c1ccccc1C(=O)c1ccc(OCCN2CCCCC2)cc1	inactive	–
CN1CCCN=C1COC(=O)C(O)(c1ccccc1)C1CCCCC1 (stereo not given)	inactive	–
COc1ccc(O)cc1	inactive	–
CC[N+](CC)(CC(=O)Nc1c(C)cccc1C)Cc1ccccc1	inactive	–
C[C@@H]1CCC[C@H](C)N1	inactive	–
NC(=O)N[C@@H](CCC(=O)O)C(=O)O	inactive	–
CCCCCCCCCCCCCCCCN	inactive	–

Structure (SMILES)	outcome	activity change, negative = cytotoxic
CC(C(=O)O)c1ccc2c(c1)Cc1cccnc1O2 (stereo not given)	inactive	–
CN/C(=C\[N+](=O)[O-])NCCSCc1csc(CN(C)C)n1	inactive	–
COc1ccccc1Oc1c(NS(=O)(=O)c2ccc(C(C)(C)C)cc2)nc(-c2ncccn2)nc1OCCO	inactive	–
C[C@@H](N)C(=O)O	inactive	–
O=C(c1ccccc1)C(O)c1ccccc1 (stereo not given)	inactive	–
O=c1[nH]c(=O)n([C@H]2C[C@H](O)[C@@H](CO)O2)cc1I	inactive	–
CC(=O)N(CC(O)CN(C(C)=O)c1c(I)c(C(=O)NCC(O)CO)c(I)c(C(=O)NCC(O)CO)c1I)c1c(I)c(C(=O)NCC(O)CO)c(I)c(C(=O)NCC(O)CO)c1I (stereo not given)	inactive	–
CC[C@]12CCCN3CCc4c(n(c5ccccc45)[C@@](O)(C(=O)OC)C1)[C@@H]32	inactive	–
O=C(O)CCCc1ccccc1	inactive	–
CNc1c2c(nn1C)CCCC2	inactive	–
NCC1CCC(C(=O)Oc2ccc(CCC(=O)O)cc2)CC1 (stereo not given)	inactive	–
CC(=O)N1C[C@H](O)C[C@H]1C(=O)O	inactive	–
O=C(NCN1CCOCC1)c1cnccn1	inactive	–
Cc1c(N(C)C)c(=O)n(-c2ccccc2)n1C	inactive	–
COC(=O)c1ccc(O)cc1	inactive	–
O=C(O)Cn1c(C(=O)Nc2nc(-c3ccccc3Cl)cs2)cc2ccccc21	inactive	–
Cc1c(Cn2ccnc2)c2ccccc2n1CCC(=O)O	inactive	–
O=C(O)c1ccccc1C(=O)Nc1ccc(S(=O)(=O)Nc2nccs2)cc1	inactive	–
O[C@@H]1CO[C@H]2[C@@H]1OC[C@@H]2O	inactive	–
O=C1c2cccc(O)c2C(=O)c2c(O)cccc21	inactive	–
